The values below come from paper PMC3795721, “Screening for Protein-DNA Interactions by Automatable DNA-Protein Interaction ELISA”.

Sequence of AT4G31550 (Q9SV15 228-325): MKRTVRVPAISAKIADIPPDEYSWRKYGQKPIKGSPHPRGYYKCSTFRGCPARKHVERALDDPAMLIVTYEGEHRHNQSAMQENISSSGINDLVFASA

The experiment addresses AT4G31550 (Arabidopsis thaliana, UniProt Q9SV15 228-325). The experiment is described as follows: DPI-ELISA; DPI-ELISA, streptavidin 384-well plate, 1-2 pmol biotinylated dsDNA per well, crude native E. coli extract, anti-His detection; buffer as in Brand et al. [46],; high values mean tight binding. The note with it: tags: C-terminal His (pET-DEST42); label: 5' biotin on forward strand; dsDNA, one strand shown.
Take AAAAAATGCCCATGTGCACCCGTACGAAAA: the binding signal was determined as 0.56 ± 0.0849 absorbance.

For the sequence AAAAAAAGTTCGCGGATTTCGGCCATAAAA, the binding signal was found to be 0.685 ± 0.148 absorbance.

AAAAAACAGTTCGATGTCACCCCCGCAAAA: the binding signal stood at 0.565 ± 0.106 absorbance.

Take AAAAAAGCCGTGGGTGATGGTCACAGAAAA: the binding signal was determined as 0.56 ± 0.113 absorbance.

In turn, AAAAAAGAGTGGTTTATTAATGTATAAAAA returned a binding signal of 0.74 ± 0.184 absorbance.

In turn, AAAAAATAGTACCGCTAATGGCTGACAAAA came in with a binding signal of 0.605 ± 0.12 absorbance.

As for AAAAAATGGTCGATCCGCATGCAGTTAAAA, the binding signal was found to be 0.52 ± 0.099 absorbance.

In turn, AAAAAACTACTACCTTTGCCTAAGCGAAAA displayed a binding signal of 0.685 ± 0.0919 absorbance.

As to AAAAAACATGTCGCACCTGTACTAACAAAA, the binding signal stood at 0.66 ± 0.127 absorbance.

As for AAAAAACGCAACTCCGGATGTGGGGTAAAA, the binding signal was 0.545 ± 0.0636 absorbance.

AAAAAATCATTTTATTTTGCCTTTCTAAAA returned a binding signal of 0.56 ± 0.127 absorbance.

On to AAAAAACATAACCGCAAAATCCCTACAAAA, for which the binding signal was found to be 0.545 ± 0.0919 absorbance.

Sequence AAAAAAAAGCGTTACATCATATGGAAAAAA came in with a binding signal of 0.56 ± 0.0566 absorbance.

Consider AAAAAACACAGCATTAGGCTATCGGTAAAA, for which the binding signal is 0.655 ± 0.134 absorbance.

As for AAAAAAGCGTAAGCCTTGACAGTCGTAAAA, the binding signal worked out at 0.725 ± 0.106 absorbance.

Sequence AAAAAAACTCAACTAGTGAACCACCAAAA displayed a binding signal of 0.625 ± 0.0636 absorbance.

Consider AAAAAACCAGCCTCAGTCCTGAACAAAAAA, for which the binding signal amounted to 0.605 ± 0.0636 absorbance.

AAAAAATTTCTATTTCATCTTTGCCCAAAA came in with a binding signal of 0.72 ± 0.156 absorbance.

Take AAAAAATGCTATCCGTGTCTATGCCAAAAA: the binding signal stood at 0.54 ± 0.0707 absorbance.

Take AAAAAATGCCATTGTACCTGTGTTCGAAAA: the binding signal was 0.395 ± 0.0354 absorbance.

With AAAAAACGCCTTATGCCTCCCGCTCGAAAA, the binding signal was found to be 0.675 ± 0.0354 absorbance.

For AAAAAAGTCTGCGTCCTACCCCATTCAAAA, the binding signal was 1.04 ± 0.184 absorbance.

In turn, AAAAAAAAATCGAATTTGGACTTCCGAAAA yielded a binding signal of 0.775 ± 0.0354 absorbance.

Regarding AAAAAAGTTATTATACCTGATCTCGCAAAA, the binding signal turned out to be 1 ± 0.778 absorbance.

As to AAAAAATGTGGTTACGGCCTCGATGAAAAA, the binding signal amounted to 0.565 ± 0.106 absorbance.

Sequence AAAAAAGTCCATAAACTAAATTGGATAAAA yielded a binding signal of 0.525 ± 0.0495 absorbance.

With AAAAAACGGTCGCGATCGTTAATGATAAAA, the binding signal is 0.75 ± 0.17 absorbance.

As for AAAAAAATCTTTGCGTCGAGATTCTTAAAA, the binding signal turned out to be 0.59 ± 0.0707 absorbance.

As for AAAAAATCTATTCCATTTCGCCTTCTAAAA, the binding signal stood at 0.68 ± 0.141 absorbance.

AAAAAAGGACGTCTTCGGTATGAGTGAAAA: the binding signal came to 0.815 ± 0.163 absorbance.

Turning to AAAAAACCAACTCTCTTTCGGACTATAAAA, the binding signal is 0.67 ± 0.156 absorbance.

As for AAAAAACGTTGAACCTGGGCCTCAACAAAA, the binding signal worked out at 1.39 ± 0.191 absorbance.

Consider AAAAAAGGTTTAGCCCATGCCTGTGCAAAA, for which the binding signal worked out at 0.645 ± 0.12 absorbance.

Take AAAAAATACGTCTACGTGGTTGTCGTAAAA: the binding signal was 0.72 ± 0.127 absorbance.

AAAAAACTTCCCTCCTTGTCCTCCCCAAAA: the binding signal came out at 0.66 ± 0.113 absorbance.

In turn, AAAAAATGGAAGGAGAGGGATGAAATAAAA came in with a binding signal of 0.57 ± 0.156 absorbance.

As for AAAAAAGATGATTAGTAATTGCGGAAAAAA, the binding signal turned out to be 0.75 ± 0.0849 absorbance.

In turn, AAAAAAGTGTTTGTGCTTCTCTCTGTAAAA came in with a binding signal of 0.58 ± 0.0707 absorbance.
